# Bioassay records (PubChem BioAssay)
# Tgondii IFNg: blocks Toxoplasma gondii growth in the presence of IFN-gamma | Toxoplasma gondii growth in IFN-gamma-treated host cells; stronger effect = lower value | activity change, negative = inhibition, % (no concentration beside the values) | 3.8% of 69,000 active | AID 1259416; in the data active = activity change below about -70%, passing the limit was not always enough;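 also: host cells are HeLa cells infected with Toxoplasma gondii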
# The depositor's hits bear a star; i = inactive; ! = repeats disagree. The full list was thinned out, with hits kept by preference.
SMILES,Tgondii IFNg
Nc1cc2ncnc(Nc3cccc(Br)c3)c2cc1N,11
Cc1cnc(N2C[C@H]3OCCN(S(=O)(=O)N(C)C)[C@H]3C2)nc1,9
CCOc1ccc(-c2cncnc2)cc1,3
CNC(=O)C(C)(C)NC(=O)CC1COc2ccc(C(=O)N(C)C)cc2N1C (centres undefined),2
Cc1ccc(NC(=O)CC(=O)N2CCN(CC(C)C)CC2)cc1,2
COCC1CC2(CCN(Cc3nccs3)CC2)CN1c1ncccn1 (centres undefined),1
O=S(=O)(Cc1nc(-c2ccsc2)no1)c1ccc(Cl)cc1,-30
CCOC(=O)c1cncc(C#CCOC(=O)Nc2ccc(OC(F)(F)F)cc2)c1,-33
CSCc1noc(CNc2nc(C(C)(C)C)nc3c2cnn3C)n1,-1
O=C(c1ccc2[nH]c3c(c2c1)CCCC3)N1Cc2cnn(CCO)c2C1,22
COc1cc2c(cc1OC)C(c1ccccc1)=NCC2,-28
O=C(c1cn2cc(Cl)ccc2n1)N1C[C@H]2C[C@H](O)[C@@H](O)C[C@H]2C1,-3
c1ccc(-c2nnc(-c3nc(NCc4ccco4)c4ccccc4n3)o2)cc1,i
COc1ccc2nc(NS(=O)(=O)Cc3ccccc3)sc2c1,-34
O=C(c1cccc(F)c1)N1CCC2(CCCN2c2ncccn2)CC1,-3
C=CCN(CC=C)C(=O)CN1CCC[C@H]1CO,13
O=C(c1ccc(N2CCC(CO)C2)nc1)N1CCC(CCc2ccccc2)CC1 (centres undefined),-13
COC(=O)c1c(NCc2ccc(OC)cc2)c2cccc(Cl)c2[nH]c1=O,-29
COc1cccc(-c2nn(C)c3c2[C@H]2CN(C(=O)c4ccncc4)C[C@@H]2C3)c1,11
CCSc1nc2c(c(=O)n1C)C1(CCCCC1)Cc1ccccc1-2,-73*
CC(=O)Oc1cccc(-c2csc(-n3nc(C(F)(F)F)cc3-c3ccc(Cl)cc3)n2)c1,-93*
Cc1nc2sc(C(=O)c3ccc(Br)cc3)c(N)c2c(C)c1C,-95*
CCc1cnc(C)nc1N1CCN(CCc2ccccc2)CC1,-8
Cc1c(Nc2nc3nonc3nc2Nc2cccc(Cl)c2)c(=O)n(-c2ccccc2)n1C,-24
CSc1ccc(C2c3[nH]c4ccccc4c3CCN2C(=O)c2cccs2)cc1 (centres undefined),16
SMILES,Tgondii IFNg
Fc1cccc(CNCc2ccccc2)c1,0
COC(=O)c1cc2n(n1)CCCN(C(=O)CC1CCc3ccccc31)C2 (centres undefined),-55
Cc1nc2c(c(=O)[nH]1)CCN(C(=O)CCN1C(=O)C3CCCCC3C1=O)C2 (centres undefined),-11
COc1cc2c(c(OC)c1OC)-c1ccc(OC)c(=O)cc1C(NC(C)=O)CC2 (centres undefined),-79*
O=C(c1coc(CN2CCN(c3ccccc3F)CC2)n1)N1CC=CC1,9
Cc1cccnc1CC(C)NC(=O)c1c(O)cccc1O (centres undefined),6
Cc1nc(-c2cccc(F)c2)sc1CCNC(=O)C(=O)Nc1ccc2c(c1)OCO2,-98*
Cc1ccc(NC(=O)Cn2c(=O)cc(-c3nc(C(C)C)no3)c3ccccc32)cc1F,37
COc1cc(Nc2ccnc3cc(Cl)ccc23)c(C(=O)O)cc1OC,-3
CN1CCN(C2=Nc3cc(Cl)ccc3Nc3ccccc32)CC1,-95*!
CN(C)CCC=C1c2ccccc2CCc2ccccc21,-75*!
CN(CC1CCN(c2ccccc2)C1)C(=O)c1cc2ncccn2n1 (centres undefined),-43
O=c1[nH]c2ccc(NCC#Cc3ccccc3)cc2[nH]1,-83*
O=C(c1cc2cccnc2n(Cc2ccc(F)cc2)c1=O)N1CCN(c2ccc(F)cc2)CC1,-95*
O=C(NCc1cccnc1)c1ccccc1C(=O)Nc1sc2ccccc2c1Cl,-94*
CN(C)S(=O)(=O)c1ccc(CNC(=O)c2ccc(N3CCCCC3)cc2)cc1,30
COc1ccccc1-c1ccc2c(c1)O[C@H](CN(C)CC1CCOCC1)[C@@H](C)CN([C@H](C)CO)S2(=O)=O,-52
CCN(CC)C(=O)c1cc(C)nc2c1c(=O)n(Cc1nc(-c3ccccc3Cl)oc1C)c(=O)n2C,-22
COc1ccc(Cl)cc1S(=O)(=O)N1CCC2(CC1)Nc1cc(C)ccc1-n1cccc12,3
O=C(CN1CCCN(C(=O)C2CCCO2)CC1)Nc1nc2ccccc2[nH]1 (centres undefined),47
COc1ccc(-c2n[nH]c(=S)n2Cc2ccccc2)cc1,53
COc1ccc(CNc2nc(SCc3ccc(F)cc3)nc3ccccc23)cc1,-70
O=S(=O)(Nc1ccc(C2=NCCO2)cc1)c1ccc(Cl)cc1,-18
CC(C)C(=O)N1C[C@H]2CN(C(=O)N(C)C)C[C@@H]2c2ccccc21,-6
Brc1ccc2[nH]c3c(Br)cc(Br)cc3c2c1,16
SMILES,Tgondii IFNg
CNC(=O)c1sc2ccccc2c1CC1CCCCN1Cc1c(C)nc2sccn12 (centres undefined),-41
COc1ccc(-c2nc3c(s2)CN(S(=O)(=O)c2ccccc2Cl)CC3)cc1,-86*
Fc1cccc(-n2cc(CN3CCC(OCc4cccnc4)CC3)cn2)c1,6
FC(F)(F)c1cccc(NC(=S)Nc2csc(C(F)(F)F)c2-c2ccccc2)c1,-97*
CCCCC(CC)CNC(=O)CCCCCN1C(=O)c2ccccc2C1=O (centres undefined),13
CC(=O)c1c(CSCc2ccccc2)oc2ccc(O)c(CN(C)C)c12,-40
Clc1ccc(-c2csc(-c3ccc(-n4cncn4)nc3)n2)cc1,4
CCC1CN(CCNC(=O)CSc2nnc(C)s2)Cc2cc(OC)ccc2O1 (centres undefined),8
CCCc1sc(Nc2ccc(C(=O)OC)cc2)nc1-c1ccccc1,91
Cc1nc(CN2CCOCC3(CN(CCO)CCO3)C2)cs1 (centres undefined),1
COc1ccc(CCC(=O)N2CCC3(CC2)Nc2cc(F)ccc2-n2cccc23)cc1,-75*
Nc1nnc(SCc2c(Cl)cccc2Cl)s1,80
CC(C)c1cc(C2CCN(Cc3cccnc3N)CC2)[nH]n1,-47
CCN1CCN(C)C(=O)C12CCN(C(=O)Cc1ccsc1)CC2,-6
Cc1ccc(S(=O)(=O)Nc2ccc3c(c2)C(=O)N([C@H](C)CO)C[C@@H](C)[C@H](CN(C)Cc2ccc(C(F)(F)F)cc2)O3)cc1,-20
C#C[C@]1(O)CCC2C3CCC4=C(CCC(=O)C4)C3CC[C@@]21C (some centres undefined),-80*
Cc1cccc(CN2CCC(CNc3nc(-c4ccc(Cl)cc4)nc4ccccc34)CC2)c1,-60
O=C(Nc1ccc(F)cc1F)c1ccc2nonc2c1,-26
Cc1c(Cl)cccc1NC(=O)Cn1cnc2c(cnn2-c2ccccc2Cl)c1=O,-35
COc1ccc(CNC(=O)Cn2ncc3c(N4CCCCC4)ncnc32)cc1,-102*
CO[C@H]1CN(C)C(=O)c2cc(NS(=O)(=O)c3cccc(Cl)c3)ccc2OC[C@H](C)NC[C@H]1C,-86*
CCc1[nH]c2ccc(CNc3cc(COC)ncn3)cc2c1C,-78*
CCN1c2cc(C)ccc2-n2cccc2C12CCN(C(=O)Nc1ccccc1Cl)CC2,-110*
Cc1ccc(NC(=O)c2ccc(CN3CCN(C)CC3)cc2)cc1Nc1nc(-c2cccnc2)cs1,4
CCOc1ccccc1CNC(=O)c1nc(N2CCOCC2)c2ccccc2n1,-66
CCN(CC)C(=O)c1nc(-c2ccc(C)cc2)n2c1CCCCC2,-32
O=C(CN1C(=O)c2ccccc2S1(=O)=O)Nc1ccc2ccccc2c1,-19
COc1ccc(CCNC(=O)COc2ccc(Br)c(C)c2)cc1OC,-11
CCn1ncc(C(=O)NCCSc2nnc(C)s2)c1C,74
